From PubChem
KDM5B inhibitor = inhibitors of human KDM5B histone demethylase. Potency, µM (titrated, usually from 57.7 µM), usual class: inhibitors. Q9UGL1. KDM5B demethylase, FDH-coupled NADH fluorescence (FDH is formaldehyde dehydrogenase). hit rate 2.6% among 220,000. AID 1347165; active = well fitted inhibition curve with a large enough effect; inconclusive = small, poorly fitted or top-dose-only effect; inactive = no such curve, though single readings can be large or run the other way; also: potency is read from the fitted curve at half-maximal effect; 0% is about no effect; nearly all actives have a fitted effect of over 70% in size
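Measured: NADH fluorescence change, 30 min, RT. System: KDM5BΔAP 200 nM final, H3K4me3 peptide, α-KG, Fe(II), ascorbate, NAD⁺ plus FDH, pH 7.5 HEPES. Compounds: titrated, 10 min pre-incubation with enzyme.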
IP6K1 inh = inhibitors of human IP6K1 | Q92551 | IP6K1 kinase, ADP-Glo luminescence, 2 h; stronger effect = lower value | activity change, % (series mostly up to about 58 µM) | hit rate 0.81% among 140,000; in the data active = activity change below about -25%; also: % is scaled to controls: 0 for no effect and ±100 for the full control effect
Target sequence (Q92551 whole entry, looked up): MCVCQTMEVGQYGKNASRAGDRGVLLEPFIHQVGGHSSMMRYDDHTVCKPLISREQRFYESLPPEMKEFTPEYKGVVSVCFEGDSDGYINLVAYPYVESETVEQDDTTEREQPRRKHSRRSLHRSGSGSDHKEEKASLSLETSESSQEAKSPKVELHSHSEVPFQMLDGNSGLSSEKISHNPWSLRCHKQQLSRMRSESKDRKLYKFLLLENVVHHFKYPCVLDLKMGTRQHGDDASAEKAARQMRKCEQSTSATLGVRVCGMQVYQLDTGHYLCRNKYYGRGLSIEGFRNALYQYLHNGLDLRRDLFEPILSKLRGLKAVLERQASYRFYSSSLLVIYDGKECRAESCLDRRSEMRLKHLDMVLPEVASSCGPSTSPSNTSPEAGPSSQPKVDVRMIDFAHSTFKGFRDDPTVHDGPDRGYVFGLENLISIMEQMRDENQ
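ADP-Glo luminescence measures ADP made by human IP6K1 during a 2 h RT reaction with ATP/IP6 (mix at 1.3 mM/130 uM); top library doses 57.5 and 19.1 uM final.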
An asterisk follows results filed as active. In the library only some 2.8% were active in any assay of this set; here they are far more common.

What do the screens show for `CC(=O)c1ccc(NC(=O)NC[C@H]2C[C@@H]3CCN2C[C@@H]3c2cc(-c3ccco3)nc(C)n2)cc1`?
KDM5B inhibitor: inactive; IP6K1 inh: -14.5

How did COc1cc2c(cc1OC1CCCC1)NC(=O)C21CCN(c2ncc(C(C)C)cn2)CC1 do in these assays?
KDM5B inhibitor: 35.5µM*; IP6K1 inh: -22.8

Results for CCc1cnc(N2CCC3(CC2)C(=O)Nc2cc(Oc4ccccc4)c(OC)cc23)nc1 ?
KDM5B inhibitor: 31.6µM*; IP6K1 inh: -14.4

How did CCNC(=O)NC[C@H]1C[C@@H]2CCN1C[C@@H]2c1cc(-c2ccc(OC)c(OC)c2)nn1C do in these assays?
KDM5B inhibitor: inactive; IP6K1 inh: 5.8

What do the screens show for `CCCN1CC[C@@H](CO)N(C)c2nc(C)ccc2C1`?
KDM5B inhibitor: inconclusive; IP6K1 inh: 24.7

How did CCn1cc(C(=O)N(Cc2ccc(F)cc2)C2CC2)c2ccccc21 do in these assays?
KDM5B inhibitor: inactive

Results for CCCS(=O)(=O)NC[C@H]1C[C@@H]2CCN1C[C@@H]2c1cc(C2CCCCC2)nn1C ?
KDM5B inhibitor: inactive; IP6K1 inh: 3.1

Results for COc1ccc(-c2cc([C@H]3CN4CC[C@H]3C[C@@H]4CNC(=O)NC(C)C)nc(C)n2)cc1OC ?
KDM5B inhibitor: 31.6µM*; IP6K1 inh: 8.2

How did Cc1ccc2c(n1)N(C)[C@H](CO)CCN(C1COC1)C2 do in these assays?
KDM5B inhibitor: 31.6µM*; IP6K1 inh: -5.5

How did CCC(CC)c1cc([C@H]2CN3CC[C@H]2C[C@@H]3CNC(=O)Cc2cccs2)nc(-c2ccncc2)n1 do in these assays?
KDM5B inhibitor: inactive; IP6K1 inh: 7.8

Results for C=C[C@H]1CN2CC[C@H]1C[C@@H]2CNCc1ccc2c(c1)OCO2 ?
KDM5B inhibitor: inactive; IP6K1 inh: 13.3

How did Cc1ccc2c(n1)N(C)[C@H](CO)CCN(CCC(C)C)C2 do in these assays?
KDM5B inhibitor: 31.6µM*; IP6K1 inh: -5.5

What do the screens show for `Cc1nc(N2CC3CC(C2)c2cccc(=O)n2C3)c2c(C)nn(C)c2n1` (stereo not given)?
KDM5B inhibitor: inactive; IP6K1 inh: -7.0

What do the screens show for `CS(=O)(=O)N1C[C@H]2CCN(Cc3ccc[nH]3)C[C@H]21`?
KDM5B inhibitor: 14.1µM*; IP6K1 inh: 18.0

What do the screens show for `O=C(Nc1ccccc1)N1C[C@@H]2C[C@H](C1)c1c(-c3cncnc3)ccc(=O)n1C2`?
KDM5B inhibitor: inactive; IP6K1 inh: -0.7

How did COCC(=O)NC[C@H]1C[C@@H]2CCN1C[C@@H]2c1cc(-c2ccccc2OC)nc(C)n1 do in these assays?
KDM5B inhibitor: 35.5µM*; IP6K1 inh: 4.3

Results for CCC(CC)c1cc([C@H]2CN3CC[C@H]2C[C@@H]3CNC(=O)COc2ccccc2)nc(-c2ccncc2)n1 ?
KDM5B inhibitor: 25.1µM*; IP6K1 inh: 12.6

How did CC(C)C12CN3CCN(CC(C3)C1=O)C2 do in these assays?
KDM5B inhibitor: inactive

What do the screens show for `N#Cc1cccc(-c2ccc3n(c2=O)C[C@H]2C[C@@H]3CN(C(=O)Nc3ccccc3)C2)c1`?
KDM5B inhibitor: 35.5µM*; IP6K1 inh: -8.1

Results for Cc1ncc2c(n1)C[C@@H]1CC[C@H]2N1C(=O)Nc1ccccc1F ?
KDM5B inhibitor: inactive; IP6K1 inh: 19.7

What do the screens show for `CCc1ccc(N2CC(C(=O)OCC(=O)Nc3ccc(C#N)c(Cl)c3)CC2=O)cc1` (stereo not given)?
KDM5B inhibitor: inactive

What do the screens show for `CSCC(=O)Nc1ccc2n(c1=O)C[C@H]1C[C@@H]2CN(C(=O)COc2ccccc2)C1`?
KDM5B inhibitor: inconclusive; IP6K1 inh: -9.8

How did COc1cc2c(cc1Oc1cccc(N(C)C)c1)NC(=O)C21CCN(c2ncc(F)cn2)CC1 do in these assays?
KDM5B inhibitor: 31.6µM*; IP6K1 inh: -22.9

What do the screens show for `COc1cccc(-c2cnc3[nH]cc(CC(=O)N4CCN(C)CC4)c3c2)c1`?
KDM5B inhibitor: 35.5µM*; IP6K1 inh: -22.0

What do the screens show for `CC(C)(C)C(=O)NC(Sc1nccc(SC(NC(=O)C(C)(C)C)C(Cl)(Cl)Cl)n1)=C(Cl)Cl` (stereo not given)?
KDM5B inhibitor: inactive

Results for COc1cc2c(cc1Oc1ccccc1)NC(=O)C21CCN(Cc2cccnc2)CC1 ?
KDM5B inhibitor: inactive; IP6K1 inh: -18.0

What do the screens show for `CN1[C@@H](CCC(=O)NCc2cccnc2)CNC(=O)[C@H]2NCC[C@H]21`?
KDM5B inhibitor: inactive; IP6K1 inh: 24.1

How did N#Cc1cccc(-c2ccc3n(c2=O)C[C@H]2C[C@@H]3CN(C(=O)c3ccc(F)cc3)C2)c1 do in these assays?
KDM5B inhibitor: 31.6µM*; IP6K1 inh: 9.1

How did N#Cc1ccc(C(=O)N2C[C@@H]3C[C@H](C2)c2c(-c4ccccc4F)ccc(=O)n2C3)cc1 do in these assays?
KDM5B inhibitor: inconclusive; IP6K1 inh: 18.1

What do the screens show for `CC1=C(C(=O)OCc2ccc3c(c2)OCO3)[C@H]2C[C@](C)(N1)Oc1ccccc12`?
KDM5B inhibitor: inactive

How did Cc1nc(-c2ccco2)cc([C@H]2CN3CC[C@H]2C[C@@H]3CNC(=O)C2CC2)n1 do in these assays?
KDM5B inhibitor: 35.5µM*; IP6K1 inh: -6.1

How did CN1CCN(C(=O)Cc2c[nH]c3ncc(-c4ccnn4C)cc23)CC1 do in these assays?
KDM5B inhibitor: inconclusive; IP6K1 inh: -0.9

What do the screens show for `Cc1ncc2c(n1)C[C@@H]1CC[C@H]2N1C(=O)NCCc1ccccc1`?
IP6K1 inh: -7.5

How did CC(C)(O)c1cn(C[C@H]2C[C@@H]3CCN2C[C@@H]3C(=O)N2CCOCC2)nn1 do in these assays?
KDM5B inhibitor: inactive; IP6K1 inh: 6.0

How did COCC(=O)NC[C@H]1C[C@@H]2CCN1C[C@@H]2c1cc(-c2ccccc2)nc(C)n1 do in these assays?
KDM5B inhibitor: inactive; IP6K1 inh: 8.6

What do the screens show for `Cc1ccc2c(n1)N(C)[C@H](CO)CCN(CC(C)(C)C)C2`?
KDM5B inhibitor: inconclusive; IP6K1 inh: 31.6

What do the screens show for `COc1ccc(-c2cc([C@H]3CN4CC[C@H]3C[C@@H]4CNC(=O)C3CCC3)nc(C)n2)cc1OC`?
KDM5B inhibitor: 31.6µM*; IP6K1 inh: 67.7

What do the screens show for `COc1ccc(-c2cc([C@H]3CN4CC[C@H]3C[C@@H]4CNC(=O)C3CC3)nc(C)n2)cc1OC`?
KDM5B inhibitor: inconclusive; IP6K1 inh: 9.4

How did COc1cc2c(cc1Oc1cccc(N(C)C)c1)NC(=O)C21CCN(c2ncccn2)CC1 do in these assays?
KDM5B inhibitor: inconclusive; IP6K1 inh: -8.8

How did COc1ccc(-c2cnc3[nH]cc(CC(=O)N4CCN(C)CC4)c3c2)cc1OC do in these assays?
KDM5B inhibitor: inconclusive; IP6K1 inh: -10.1

Results for COc1cc2c(cc1OC1CCCC1)NC(=O)C21CCN(c2ncccn2)CC1 ?
KDM5B inhibitor: inactive; IP6K1 inh: -8.5

How did Cc1noc(-c2ccc(N3CC4CC(C3)c3cccc(=O)n3C4)nc2)n1 (stereo not given) do in these assays?
KDM5B inhibitor: 22.4µM*; IP6K1 inh: 1.0

Results for CCc1cnc(N2CCC3(CC2)C(=O)Nc2cc(OC4CCCC4)c(OC)cc23)nc1 ?
KDM5B inhibitor: 35.5µM*; IP6K1 inh: -22.2

How did N#Cc1cccc(-c2ccc3n(c2=O)C[C@H]2C[C@@H]3CN(C(=O)CSCC(=O)O)C2)c1 do in these assays?
KDM5B inhibitor: 35.5µM*; IP6K1 inh: -10.8

What do the screens show for `COc1ncccc1-c1cnc2[nH]cc(CC(=O)N3CCN(C)CC3)c2c1`?
KDM5B inhibitor: 35.5µM*; IP6K1 inh: -4.6

What do the screens show for `COc1cc2c(cc1OC1CCCC1)NC(=O)C21CCN(c2ncc(F)cn2)CC1`?
KDM5B inhibitor: inconclusive; IP6K1 inh: -22.2
